Reference: PubChem BioAssay AID1508600 (Functional Genomics Laboratory (NCATS/FGL), 2020)
Among all 53,000 sequences or so, about 3,700 (7%) were called active. Shown is part of a subset that was picked to be rich in actives. A number with no mark means an inactive call.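 The calls were made as follows: active = gene knockdowns whose robust z-score for IL-1 alpha signal is at least 2 or at most -2, so actives lie on both sides; inactive = the rest.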

assay: Components of the Cytosolic LPS Sensing Pathway: Gene Identification via Genome-wide siRNA Screen; details: RAW264.7 macrophages, IL-1a HTRF, actives lie on both sides, screened at 100 nM (by protocol), cells primed 5 h with Pam3CSK4 first;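 also: robust z of the log signal after scaling to non-targeting control siRNA wells of the plate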
Summary of the method: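 Three distinct siRNAs per gene were tested singly at 100 nM in RAW264.7 macrophages. Following Pam3CSK4 priming and 24 hour LipidA transfection, IL-1a secretion was read by HTRF.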

Sequence	z-score
GGCAGUUCUCCAGUGCUUUTT against Mtss1	-1.32
CCAGUUCUUAACAUUGUGUTT against Syap1	-1.13
GGCCAAGAAAAUCCUGUGGTT against Mfsd5	-2.71 (active)
GGAAGAGGAGGAAAACUUGTT against Fam135b	-0.653
UAAAUGAGCUCGUAAUCUUTT against Olfr874	3.23 (active)
GGAAGCUUCAGGAGUAUAUTT against Sdc2	-0.326
GGAGAAGCAUGGCUAUAACTT against Rcor2	-0.393
GCCACUUAAUGUCACUUUATT against Bag2	0.652
GCUUCAUCCUAGCGGUUUGTT against Dad1	-0.899
GGUGCGAAGGAAAUUGCACTT against Mrps26	1
GGAGCUAGAACUCAAUGAATT against Lingo1	0.65
GCGUGUCUUGCUCUUUUGATT against Usp22	-1.21
CGUUCUCUUGAAAUAAGCCTT against Pogk	-0.147
GGAUGUUAACAUUGAGCAATT against Asb11	-0.0828
GGAUACAAAUCAGGUUCUCTT against Kansl2	0.0399
GCAGGUUGCACCAUGUAGATT against Slc25a42	0.701
GCUGAGUUGACUCCUACUGTT against Mcpt1	-2.23 (active)
GCCCUACUAAGUCAAUUAATT against 1700055D18Rik	0.248
GGGCAAUGAAUGACAUUGGTT against Gabrd	-0.368
GGCUUCCAAAACAAAUCAATT against Rgn	0.857
GGCUACCGAGACAAUGCUUTT against Pcmtd1	0.232
CCAUCAUGAACACUCAACATT against Olfr462	-2.59 (active)

Sequence	z-score
CGUUGUCAUUCACAAGUGATT against Tmprss11e	3.02 (active)
GGAAAUCUGAAGAAUCAAGTT against Zup1	-0.621
GGAAGAUGAAGAUGAGAAUTT against Igbp1b	-1.24
GCUGUCAGACUAAAGAUAUTT against Mmd	-0.733
GGUGAUCAGCAUGGUGGGUTT against Pold1	0.208
GGUUGAUCCAAAAGAUUACTT against Rp2	0.557
GGAUUCUCACCAAAUACUUTT against Oprd1	0.305
GGCUCUGAUGUUUCUAAAATT against Hdac10	1.29
GGAUGUUCUUGCUCAUGUGTT against Fam149b	0.605
GGACCAAAUCCUCUGAUUCTT against Bud13	2.74 (active)
GGAGAUCGAAAAGAAUUUCTT against Mx2	1.17
GGAGCUUAGAGGAACGAAUTT against Cyp2j9	1.4
GGCUCAUGGAAAACUCUAUTT against Hspa9	2.24 (active)
GGUUUACCAGGAAAAUUGATT against Txnrd3	-1.09
GUGCUAUUCAUGCACAGCATT against Psca	0.0658
GCCUGUAAGGAGAAUCAGCTT against Car4	0.684
GGUUCUUCCCACAGAAGACTT against Pggt1b	0.176
CGUGGAAUGAAGAUUGUCCTT against Hsd17b12	0.284
GGAUUUCAUUCCAAACAUGTT against Hbs1l	-0.161
GCCAGAACCGCAUAUUCUUTT against Cks2	-0.481
GGAAAAGACUAACGAGCGGTT against Med11	-0.703
GGUUGUCGUCAACAAGAGCTT against Krt72	1.96

Sequence	z-score
CCAAGAGCUGAAACAAGAATT against Ankrd12	-2.01 (active)
GCAUCCCUUCCGAGAAACATT against Bag6	0.916
GGACAGCAAGACCAACCUATT against Elavl2	-1.87
GGCCAUGGAGAACAUAUGCTT against Trpm8	-2.09 (active)
CCGAUUUGGGUCAAUUUUATT against Usf3	-0.047
GCAAGUGCGACUGUAUCUGTT against Gdpd2	-2.2 (active)
GCCCUUCAAAAGGAGCAGUTT against Cap1	1.86
GGAAGUUAAUGGGUAAAGUTT against Olfr365	-1.67
GUUCUUCUCUGUUGGUGCUTT against Vmn1r24	-2.12 (active)
CCACUAAUCUUCUUCUACATT against Olfr1311	-2.08 (active)
GCCUAUAAGGAAUAACAAGTT against Cerkl	1.27
GGAAUGAAACCAAGUAUAATT against Calcb	0.853
GGAAGAACUUCAGAAUGCATT against Slirp	-0.627
GGCAACCAUUAAAUGUUUATT against Trim59	-0.54
GGAGCUAGUAUGUUCAACATT against Ubqln1	-0.942
GGCUUUACUACUCAACCAUTT against Gjb3	-0.388
GGAGUGACAAAAGAAAUAATT against Nudt12	0.489
GGUGCAAACUAAAAAUCUUTT against Enc1	2.73 (active)
GGAAUUGAGGUGAUGGAUATT against Sfxn4	-0.144
GGUGGAUGCCUUGAAUAUGTT against 1700029P11Rik	-2.25 (active)
CCACUGCACUGUAAAUCAATT against Glrx5	-1.41
GCACUCACGAUCAUCUUUGTT against Has1	-0.513

Sequence	z-score
GGCUUUCGUUUACAACAAGTT against Naglu	-0.414
CGCAAUGUAUGAUUCAAUGTT against Mogat1	1.76
GGCUAUGGGAAUCAUGAAUTT against H2bc18	-2.84 (active)
CGAAGGACCAGGGAAUCUGTT against Tsg-5	-0.793
CCUGGGCCUUAACAAGAAGTT against Upf1	-1.32
GGUUCCUUAAUUUAUUGCCTT against Fbxl22	2.31 (active)
GGAGAAAUAAGUGCAGGUGTT against Rhox2a	-0.622
CCCUAUCGUGAUUUAUUGGTT against C130073F10Rik	-1.33
CGCAGAGAAGGUCAUUAAATT against Il1f5	0.519
GGAACUGGAUCAAGAAUUUTT against Hhat	0.0393
GACCCUUUUCACCAAGACATT against Tecr	0.989
GGAAGUUCCGUCGAUUUGATT against Cyp8b1	-0.604
GUAUGUUGACAUUUGCCUGTT against Olfr113	-2.05 (active)
GGUAUUAGCAAUUUUCUGGTT against Olfr619	-0.681
GGAGGCUGUCUGUCUAAUATT against Trim39	0.25
GUCAUCUUGUUCCAUCUGATT against Olfr1269	-1.12
GCAUGGACAGUUAUGUAUATT against Slc5a6	-0.207
GGUGACCAAAAAAGCUUUATT against Pax9	1.37
GGCCUUGAAGCAGAAGUCUTT against Gfra1	-1.21
GGGACACUACCCUGAUGAUTT against Vmn1r205	-2.05 (active)
GGCUCGGUAUCGUUUUUCATT against Arl3	0.841
GGUCGUGAUAUUAUUGGGUTT against Ddx47	2.91 (active)

Sequence	z-score
CCCUUUAGCUUCCUAAUGUTT against Rhag	0.11
GGAUGAUGAGCUGAACUUUTT against Mgrn1	-0.897
GCGAUGCACUGUGUAAACUTT against Ccr6	0.772
GGAAAUCAUCUAUUCGGACTT against Klrc1	2.62 (active)
GCCAUUCUAGGAACUCUGATT against Thrap3	-1.3
CGGAAAGUCCGGUUUCGAATT against Grxcr1	0.156
GGUCUACCAUUUCACCUUGTT against Cops4	1.19
GGUUUACUGGCCAAGAUGGTT against 4930579K19Rik	-0.327
CAGCUUGUGCUCGAGUAAATT against Gm3579	-1.14
GGACGACAGGAACUGGCAATT against Fbxo9	0.615
GGAUCAAGAAUUAAUGUCUTT against Nes	-0.349
GCUCAUUGGGAUCAUUGGUTT against Fancd2	1.45
GGAAAUUGCACCUUUAAAGTT against Rnf130	0.335
GGUGAUUCACAUACUUUAUTT against Vps54	0.612
CCAAAUUGCUUACAUGAUATT against Greb1	1.44
GCCAUGAUGACUAACCUUATT against Dbpht2	-1.27
CCCUAAGGUGGCAGAAAUCTT against Atp1a2	-1.49
GGAUACGAAAACGACUGCATT against Pdpr	2.05 (active)
GGAAUGCAGCCAUCCUAUCTT against Mia	0.0985
GGUGCCUCAGAGUAAAUAUTT against Cdk2ap1	-0.895
